These results are taken from PubChem BioAssay (NCI).

A short description of assay [1]: NCI Yeast Anticancer Drug Screen. Data for the rad50 strain (AID 155).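 Further: 0% = growth of vehicle-only cultures of the same strain.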 To be noted: S. cerevisiae rad50 strain growth inhibition; at 50.0 µM; hits give high values. The procedure, abridged:
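Yeast carrying a defined DNA repair defect were exposed to test compounds, and growth was compared with vehicle-treated controls to give percent inhibition.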

Assay [2] is described as follows: NCI Yeast Anticancer Drug Screen. Data for the mec2-1 strain (AID 157). Conditions: S. cerevisiae mec2-1 strain, at 50.0 µM, hits give high values. The procedure, abridged: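 Yeast mec2-1 mutant treated with compound. Readout: growth inhibition vs vehicle controls.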
Assay [3] in a line: NCI Yeast Anticancer Drug Screen. Data for the sgs1 mgt1 strain (AID 161).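 Further: 0% = growth of cultures given vehicle only.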 To be noted: S. cerevisiae sgs1 mgt1 strain, at 50.0 µM, hits give high values. Put shortly:
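Genetically altered yeast, compound exposure, growth inhibition relative to vehicle.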

Assay [4] is described as follows: NCI Yeast Anticancer Drug Screen. Data for the cln2 rad14 strain (AID 165).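 Further: 0% = growth equal to vehicle treated cultures.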 To be noted: S. cerevisiae cln2 rad14 strain, at 50.0 µM, hits give high values. The procedure, abridged: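 cln2 rad14 yeast strain; compound exposure; growth inhibition read vs vehicle controls.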
Assay [5] in a line: NCI Yeast Anticancer Drug Screen. Data for the bub3 strain (AID 167). Conditions: S. cerevisiae bub3 mutant strain, at 50.0 µM, hits give high values. Put shortly: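 Compounds were applied to a genetically altered yeast strain carrying a cell-cycle control defect. Growth inhibition was scored against vehicle-treated controls.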
The nature of assay [6]: NCI Yeast Anticancer Drug Screen. Data for the mlh1 rad18 strain (AID 175). Conditions: S. cerevisiae mlh1 rad18 strain growth inhibition; at 50.0 µM; hits give high values. The procedure, abridged:
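Yeast w/ defined DNA-repair lesions; compound exposure; growth vs vehicle controls → % inhibition.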

Structures are written as SMILES. About 79,000 compounds went through this panel and 15% of them were active in at least one assay; those are over-represented in the sample as a whole. A number with no mark means an inactive call. The source made the active and inactive calls. No stated cut-off is given here; in the data, active means growth inhibition above about 70%; inactive means the rest.

`NC(=O)Cc1ccncc1`: the growth inhibition in assay [1] is 5.95%; in assay [2], -2.85%; in assay [3], -3.95%; in assay [4], -9.9%; in assay [5], -2.7%; in assay [6], 1.55%.
Take `O=C1NC(=O)C(=CN2C(=O)/C(=C/c3ccc([N+](=O)[O-])cc3)SC2=S)C(=O)N1`: the growth inhibition is -0.4% in assay [1]; 33.2% in assay [2]; 40.6% in assay [3]; 20.4% in assay [4]; 20.6% in assay [5]; 21.9% in assay [6].
`COc1ccc(C(=O)NNC(=O)c2ccccc2)cc1`: the growth inhibition was 11.9% in assay [1]; -42.5% in assay [2]; -14.8% in assay [3]; 10.1% in assay [4]; -1.1% in assay [5]; -14.2% in assay [6].
Regarding `CC(C)(O)CC(=O)/C=C\c1ccc2c(c1)OCO2`, the growth inhibition in assay [1] is 25.9%; in assay [2], 27.9%; in assay [3], 10.1%; in assay [4] it was -11.9%; in assay [5], -4.4%; in assay [6], 4.35%.
`CCn1c(=O)c2ccccc2c2cc([N+](=O)[O-])ccc21`: the growth inhibition in assay [1] was 7.65%; in assay [2] it was 18.1%; in assay [3] it was 2.75%; in assay [4], 17.1%; in assay [5], 12.2%; in assay [6], -2.7%.
As for `O=C(COc1ccccc1[N+](=O)[O-])Nc1cccnc1`, the growth inhibition in assay [1] was -18.9%; in assay [2], -10.8%; in assay [3], -12.3%; in assay [4], -9.25%; in assay [5], -3.25%; in assay [6], 8.25%.
Consider `CCOC(=O)Cc1cccnc1N`, for which the growth inhibition is -3.15% in assay [1]; -9.45% in assay [2]; -19.9% in assay [3]; -3.9% in assay [4]; 1% in assay [5]; -2.25% in assay [6].
Turning to `O=C(O)C(c1ccccc1)S(=O)(=O)c1ccccc1` (stereo unspecified), the growth inhibition in assay [1] was 3.55%; in assay [2], -7%; in assay [3], 8.85%; in assay [4] it was -16.7%; in assay [5], -11.5%; in assay [6], 5.95%.
As for `O=C(Nc1cccc(C(=O)Nc2ccc3cc(S(=O)(=O)O)cc(S(=O)(=O)O)c3c2)c1)Nc1cccc(C(=O)Nc2ccc3cc(S(=O)(=O)O)cc(S(=O)(=O)O)c3c2)c1`, the growth inhibition is 6.8% in assay [1]; 34.1% in assay [2]; 9.25% in assay [3]; -3% in assay [4]; 3.65% in assay [5]; 33% in assay [6].
Consider `CC(C)CC(=O)Cc1nc2n(c1O)C(=N)N=N2`, for which the growth inhibition in assay [1] was -35.5%; in assay [2] it was -15.9%; in assay [3] it was -14.2%; in assay [4], -40.7%; in assay [5], -11.8%; in assay [6] it was -20.1%.
Regarding `CN(C)C=Nc1c(Br)cc(Br)c2nonc12`, the growth inhibition is -26.7% in assay [1]; -31.1% in assay [2]; -32.5% in assay [3]; -23.8% in assay [4]; -22.9% in assay [5]; -8.45% in assay [6].
On to `CC(=O)OCC(=O)[C@@]1(O)CC[C@H]2[C@@H]3C[C@H](Cl)C4=CC(=O)C=C[C@]4(C)[C@H]3C(=O)C[C@@]21C`, for which the growth inhibition in assay [1] was 15.4%; in assay [2], 3%; in assay [3], 47.5%; in assay [4] it was 49.5%; in assay [5], -7.75%; in assay [6], 39.5%.
As for `COC(=O)CC(C(C(=O)OC)C(=O)OC)N1C(=O)OCC1c1ccccc1` (stereo unspecified), the growth inhibition was -16.6% in assay [1]; -0.45% in assay [2]; -29.1% in assay [3]; -12.3% in assay [4]; -17.9% in assay [5]; -15.9% in assay [6].
Take `CCCCC(CC)COC(=O)C(C)CCC` (stereo unspecified): the growth inhibition in assay [1] was 4.65%; in assay [2], -1.1%; in assay [3], -2.4%; in assay [4], -27.7%; in assay [5], 17.9%; in assay [6], 5%.
As for `O[C@H]1[C@H]2[C@H](O)C[C@H](CCOCc3ccccc3)CN2C[C@H]1O`, the growth inhibition is -8.15% in assay [1]; 7.8% in assay [2]; -3.45% in assay [3]; 20% in assay [4]; 16% in assay [5]; -22.9% in assay [6].
Consider `COC(=O)C(=O)[C@@H](O)[C@H](O)[C@@H](O)CO`, for which the growth inhibition in assay [1] is 29.8%; in assay [2], 23.7%; in assay [3], 25%; in assay [4] it was 13.1%; in assay [5], 25.7%; in assay [6], 23.6%.
In the case of `CCCCCCCN1C=CCC(S(=O)(=O)N2CCOCC2)=C1`, the growth inhibition in assay [1] was -15.7%; in assay [2] it was -7.75%; in assay [3], -11.4%; in assay [4] it was 3.85%; in assay [5], -16.8%; in assay [6], -2%.
`O=C(/C=C/c1ccccc1Cl)c1ccccc1[N+](=O)[O-]`: the growth inhibition in assay [1] was 96% (active); in assay [2], 97.5% (active); in assay [3], 97.7% (active); in assay [4] it was 94.7% (active); in assay [5] it was 96.5% (active); in assay [6], 95.7% (active).
Consider `CC1C(=O)OC2CC[N+]3(C(=O)C(F)(F)F)CC4OC4(COC(=O)C(C)(O)C1(C)O)C23` (stereo unspecified), for which the growth inhibition was -13.2% in assay [1]; -32% in assay [2]; -12.8% in assay [3]; 2.2% in assay [4]; 0.65% in assay [5]; -8.9% in assay [6].
Regarding `CNC(=O)OCc1nc(N=[N+]=[N-])n(C)c1COC(=O)NC`, the growth inhibition is -16.9% in assay [1]; -19.1% in assay [2]; -3.65% in assay [3]; -31.4% in assay [4]; 2.2% in assay [5]; -24.4% in assay [6].
As for `CCOC(=O)NC(NC(=O)OCC)c1ccc2c(c1)OCO2`, the growth inhibition in assay [1] was -38.5%; in assay [2] it was 17.4%; in assay [3], 17.1%; in assay [4], -11.8%; in assay [5], 5.75%; in assay [6], 3.8%.
